The source made the active and inactive calls. How the source made its calls: active means hit-call score of the fitted dose curve at least 0.9, where 1 is the maximum; inactive means score below 0.9.
Experiment: ATG_RORE_CIS: Attagene CIS-FACTORIAL HepG2 Assay for human RAR-related Orphan Receptor Element (RORE) (AID 2282959)
Conditions: HepG2 Attagene cis-factorial RORE reporter, mRNA; actives raise or lower the signal
Method: ATG_CIS is a cell-based, multiplexed-readout assay that uses HepG2, a human liver cell line, with measurements taken at 24 hours after chemical dosing in a 24-well plate.ATG_RORE_CIS is one of 52 assay component(s) measured or calculated from the ATG_CIS assay. It is designed to make measurements of mRNA induction, a form of inducible reporter, as detected with fluorescence intensity signals by Reverse transcription polymerase chain reaction (RT-PCR) and Capillary electrophoresis technology.Data from the assay component ATG_RORE_CIS was analyzed into 1 assay endpoint. This assay endpoint, ATG_RORE_CIS, was analyzed with bidirectional fitting relative to DMSO as the negative control and baseline of activity. Using a type of inducible reporter, measures of mRNA for gain or loss-of-signal activity can be used to understand the reporter gene at the transcription factor-level as they relate to the gene RORA and RORB and RORC. Furthermore, this assay endpoint can be referred to as a primary readout, because this assay has produced multiple assay endpoints where this one serves a reporter gene function. To generalize the intended target to other relatable targets, this assay endpoint is annotated to the nuclear receptor intended target family, where the subfamily is orphan.
Human liver HepG2 cells are transiently transfected with multiple reporter transcription units (MRTUs) in 6-well plates using FuGene 6 reagent (Roche; 3 ml FuGene/1 mg DNA). The MRTU constructs are regulated by a cis-regulating element (promoter). […] A major difference between the CIS and TRANS system is that in CIS activities of endogenous TFs are measured, whereas the TRANS assay evaluates changes in activities of exogenous, chimeric NR-Gal4 proteins. […] At the end of 24 hour incubation, total RNA was isolated using TriZol reagent (Invitrogen). The isolated RNA is then reverse-transcribed using oligo(dT) primer and Mo-MLV reverse transcriptase (Invitrogen) with DNAse I (Ambion) treatment for 30 min. The one-tenth of the produced cDNA was amplified by PCR using Taq DNA polymerase (Invitrogen) and two reporter sequence-specific primers. The PCR products were fluorescently labeled by primer extension with 6-arboxyfluorescein (6-FAM) 5'-labeled reporter sequence-specific primer (2 min at 95 C, 20 s at 68 C and 10 min at 72 C) and these products were digested with 5U of HpaI (New England Biolabs) for 2h at 37 C. The fragments were purified using Qiaquick PCR columns (Qiagen), analyzed on an ABI 3130xL genetic analyzer (Applied Biosystems) with peak positions identified by using a set of X-rhodamine (ROX)-labeled MapMarker1000 molecular weight standards (BioVentures). The raw capillary electrophoresis data was processed using Attagraph software (Attagene).

SMILES	outcome	AC50
CC(=O)Nc1ccc(CC(=O)O)cc1	inactive	–
O=C(OCc1ccccc1)C(=O)OCc1ccccc1	inactive	–
CCCc1ccccc1O	inactive	–
COc1cc(C)cc(O)c1	inactive	–
COc1ccc(Nc2ccccc2)c(C)c1	–	51.5 µM (active)
CCc1ccc(C=O)cc1	inactive	–
CCCCCCCCCCCCCC(=O)O	inactive	–
CCCCNC(=O)NS(=O)(=O)c1ccc(C)cc1	inactive	–
CCC(=O)/C=C/C1C(C)=CCCC1(C)C (stereo not given)	inactive	–
O=[N+]([O-])c1ccc(Nc2ccc(Nc3ccccc3)c(S(=O)(=O)O)c2)c([N+](=O)[O-])c1	–	40.1 µM (active)
C=C(C)[C@@H]1CC[C@@H](C)C[C@@H]1O	inactive	–
O=C(O)c1cccc(C(F)(F)F)c1	inactive	–
OCCCCCO	inactive	–
CC(=O)c1c(C)cc(C(C)(C)C)cc1C	inactive	–
OCCOCCOCCOCCO	inactive	–
C=CC(=O)OCCOCCOCC	inactive	–
OCC(CO)(CO)COCC(CO)(CO)CO	inactive	–
CC1(C)OC[C@@H]2O[C@@]3(C(=O)O)OC(C)(C)O[C@H]3[C@@H]2O1	inactive	–
CC(C)c1cccc(O)c1	inactive	–
C/C=C(\C)C(=O)OCc1ccccc1	inactive	–

SMILES	outcome	AC50
CCCCC(CC)COC(=O)/C=C\C(=O)OCC(CC)CCCC (stereo not given)	–	100 µM (active)
c1ccc2sc(SN(C3CCCCC3)C3CCCCC3)nc2c1	inactive	–
COc1cc2ncnc(Nc3cccc(Cl)c3)c2cc1OC	inactive	–
NC(N)=NC(=O)c1nc(Cl)c(N)nc1N	inactive	–
CC1(C)[C@H]2CC[C@]1(C)[C@H](O)C2	inactive	–
C=CC(C)(CCC=C(C)C)OC=O (stereo not given)	inactive	–
Nc1cc(N)cc(C(=O)O)c1	inactive	–
C[C@H]1C[C@@H]2[C@H]([C@@H](O)C[C@@]3(C)[C@H]2CC[C@]3(O)C(=O)CO)[C@@]2(C)C=CC(=O)C=C12	inactive	–
CCCCCCOC(=O)CCCCC	inactive	–
NCCOCCO	inactive	–
CCCC(=O)c1cc(O)c(O)cc1O	inactive	–
CCCCNC(=O)NS(=O)(=O)c1ccc(N)cc1	inactive	–
CC(C)CCCCCCCOC(=O)c1ccc(C(=O)OCCCCCCCC(C)C)c(C(=O)OCCCCCCCC(C)C)c1	inactive	–
COCCOCCOCCOCCOCCO	inactive	–
CC(C)C[C@H]1C(=O)N2CCC[C@H]2[C@]2(O)O[C@](NC(=O)[C@@H]3C=C4c5cccc6[nH]c(Br)c(c56)C[C@H]4N(C)C3)(C(C)C)C(=O)N12	–	1.9 µM (active)
CNCCCC12CCC(c3ccccc31)c1ccccc12	inactive	–
CCCCCCCCCCCCN	inactive	–
CCCCc1ccc(N)cc1	inactive	–
O=C[C@H](O)[C@H](O)[C@H](O)CO	inactive	–
Cc1ccc(Nc2ccc(O)c3c2C(=O)c2ccccc2C3=O)cc1	inactive	–

Reference: PubChem BioAssay (EPA / NIEHS)
